# Assay results reported in PubChem BioAssay AID372 (MTDP, 2006).
# In all, about 100,000 compounds went through this assay and about 770 (0.77%) were called active. The sample as a whole holds a higher share of actives than the screen did. Values without a mark were called inactive. Rule as the data show it: active = inhibition above about 50%; inactive = the rest.
# Biological target: Gag-Pol polyprotein (Human immunodeficiency virus type 1 group M subtype B (isolate HXB2)) (UniProt P04585)
# Test: RNase H inhibition, HIV 1 Gag Pol polyprotein, FRET biochemical assay, screening (AID 372)
# Conditions: HIV-1 RT RNase H, FRET RNA/DNA substrate fluorescence; at 10 µM; hits give high values
row,Compound,inhibition
1,Cc1ccc2nc(NNC(=O)CCC(=O)O)nc(-c3ccccc3)c2c1,15%
2,COc1ccc(-n2nc3cc(C)c(NC(=O)c4cc(Cl)ccc4Cl)cc3n2)cc1,35%
3,CC1(C)Cc2cc3c(=O)[nH]c(=S)[nH]c3nc2CO1,0%
4,CCCCCN1C(=O)/C(=C2\SC(=S)N(c3ccc(Br)cc3)C2=O)c2ccccc21,16%
5,COc1cccc(C(=O)Nc2ccc(-c3cnc(-c4ccc(NC(=O)c5cccc(OC)c5)cc4)nc3)cc2)c1,50% (active)
6,Nc1[nH]n(-c2ccccc2)c(=O)c1N=Nc1ccc(Cl)cc1,9%
7,Cc1ccc(NCC(=O)N/N=C\c2ccccc2OCC(=O)O)cc1,7%
8,Cc1ccc(/C=C2\SC(=S)N(CCC(=O)Nc3nccs3)C2=O)cc1,51% (active)
9,COC(=O)c1cc(C(=O)N2CCC(C(=O)OC)CC2)cc([N+](=O)[O-])c1,7%
10,CCOC(=O)c1c(NC(=O)Cc2ccc(OC)cc2)sc2c1CCN(C(=O)OCC)C2,50% (active)
11,CC(=O)NN1C(=O)/C(=C\c2ccc(I)o2)SC1=S,0%
12,COc1cc(-c2nc(-c3ccccc3)c(-c3cc([N+](=O)[O-])ccc3C)[nH]2)cc(OC)c1OC,33%
13,CCOc1ccc(/C=C2\SC(=S)N(Cc3ccccc3)C2=O)c(OCC)c1,12%
14,O=C1NC(=S)N/C1=C\c1ccc(-c2cc([N+](=O)[O-])ccc2O)o1,29%
15,NC1=NC(=O)/C(=C/c2cccc(OS(=O)(=O)c3cccc([N+](=O)[O-])c3)c2)S1,3%
16,CCSc1nc2c(C)c(O)c(C)cc2[nH]1,0%
17,Cc1ccc(C(=O)/C=C/c2ccc(OCc3ccccc3)cc2)cc1,4%
18,O=C1c2ccccc2C(=O)N1CC(O)Cn1c2ccc(Br)cc2c2cc(Br)ccc21 (configuration not stated),16%
19,COc1ccc(C(=O)Nc2ccc(S(=O)(=O)Nc3ncccn3)cc2)cc1OC,0%
20,Cc1ccc(-c2ccc(C=C3C(=O)NC(=O)NC3=O)o2)c([N+](=O)[O-])c1,14%
21,O=C1C(=O)N(c2cccc([N+](=O)[O-])c2)C(c2ccccc2F)/C1=C(/O)c1ccccc1 (configuration not stated),8%
22,O=C(COc1ccccc1[N+](=O)[O-])Nc1ccc2oc(-c3cc(Br)ccc3Cl)nc2c1,49%
23,O=C(NC(=S)Nc1cccc(-c2nc3cc(Cl)cc(Cl)c3o2)c1)c1ccccc1Cl,19%

row,Compound,inhibition
1,Cc1cc(/C=N/NC(N)=O)c(C)n1-c1cccc(Cl)c1,24%
2,O=C(Nc1cc(NC(=O)c2cc(Cl)ccc2Cl)ccc1Cl)c1ccccc1,20%
3,CC(=O)c1ccc(N2CCCCC2C)c(F)c1 (configuration not stated),0%
4,COc1cccc(N2C(=O)/C(=C/c3ccc(O)c(O)c3)SC2=S)c1,75% (active)
5,COc1cc([N+](=O)[O-])ccc1-c1ccc(/C=C2\C(=O)N(c3ccc(S(N)(=O)=O)cc3)N=C2C)o1,53% (active)
6,O=C(Nc1ccc2oc(-c3cccc(Cl)c3)nc2c1)c1ccc2c(c1)OCCO2,37%
7,COc1cc(NC(=O)c2cc(Cl)c(OC)c(Cl)c2)ccc1NC(=O)c1cc2ccccc2o1,52% (active)
8,O=C1NC(=O)N(c2cccc(F)c2)C(=O)/C1=C/c1cccn1-c1ccc(Cl)cc1,59% (active)
9,S=c1[nH]c2ccccc2n1CCOc1ccccc1,30%
10,O=[N+]([O-])c1ccc(-c2nnc(-c3ccco3)o2)c(Cl)c1,8%
11,CCn1c2ccccc2c2cc(NC(=O)COc3ccccc3Cl)ccc21,7%
12,O=C(Nc1ccccn1)c1ccc2c(c1)C(=O)N(c1cccc3c(N4C(=O)c5ccc(C(=O)Nc6ccccn6)cc5C4=O)cccc13)C2=O,2%
13,CCOC(=O)C1=C(C)N=c2s/c(=C\c3ccc(-c4ccc(Cl)c(Cl)c4)o3)c(=O)n2C1c1ccc(OC)cc1OC (configuration not stated),10%
14,Cc1cc2nn(-c3ccccc3)nc2cc1NC(=O)c1ccc([N+](=O)[O-])cc1Cl,22%
15,COc1cc(Br)ccc1OCC(=O)N=Nc1c(O)n(C)c2c(C)cccc12,52% (active)
16,O=C(NC(=S)Nc1ccc(-c2nc3ccccc3s2)cc1)c1cccc(F)c1,34%
17,Cc1ccccc1NCC(=O)N/N=C\c1c(Br)cc(Br)c(O)c1Br,16%
18,O=C1NC(=S)N(c2ccc(Cl)cc2)C(=O)/C1=C/c1ccc(-c2ccc(F)cc2)o1,25%
19,COc1ccc(OC)c(NC(=O)CN(c2ccc(C(C)C)cc2)S(=O)(=O)c2ccccc2)c1,8%
20,COc1cc(/C=C2\SC(=S)N(Nc3ccccc3)C2=O)cc(OC)c1OC,4%
21,CC(=O)Nc1ccc(N2C(=O)/C(=C/c3ccc([N+](=O)[O-])cc3)C=C2c2ccccc2)cc1,0%
22,O=C(Nc1cccc(Cl)c1)Nc1cc(Cl)ccc1Cl,0%
23,Cc1cccc(OCC(=O)Nc2ccc3oc(-c4cccc(I)c4)nc3c2)c1,22%

row,Compound,inhibition
1,O=C(N/N=C/c1ccc(OC(=O)c2ccc(Br)cc2)cc1)c1cccc([N+](=O)[O-])c1,50% (active)
2,COc1cc([N+](=O)[O-])ccc1-c1ccc(C(=O)Nc2ccc(I)cc2Cl)o1,51% (active)
3,COc1cc(NC(=O)c2ccccc2F)ccc1NC(=O)c1cc2ccccc2o1,24%
4,COc1cc(C(=O)NN2C(=O)/C(=C/c3ccc(OC)c(OC)c3)SC2=S)ccc1O,61% (active)
5,Cc1ccc(C(=O)O)cc1-n1c(C)ccc1C,19%
6,CCOC(=O)c1sc(NC(=O)c2cc(Cl)ccc2OC)c(C(N)=O)c1C,2%
7,O=C(Cn1c(NCCO)nc2ccccc21)c1cccc(Br)c1,3%
8,Cc1cccc(OCC(=O)Nc2cccc(-c3nc4ccccc4s3)c2)c1,9%
9,COc1ccc2ccccc2c1/C=C1/C(=O)NC(=O)N(Cc2ccco2)C1=O,50% (active)
10,O=C(c1nn2c(c1Br)NC(c1cccs1)CC2C(F)(F)F)N1CCOCC1 (configuration not stated),0%
11,C/C(=N\NC(=O)c1cc(C2CC2)[nH]n1)c1ccc(C)cc1,8%
12,Cc1ccc(N(CC(=O)NC2CCCCC2)S(=O)(=O)c2ccc(F)cc2)cc1,56% (active)
13,C/C=C/c1ccc(OCCOCCOc2cccc(C)c2C)c(OC)c1,15%
14,Cc1cc(C)c2nc3s/c(=C\c4ccc(Cl)cc4Cl)c(=O)n3c2c1,0%
15,c1ccc(N2N=C(c3cccs3)CC2c2cccs2)cc1 (configuration not stated),6%
16,Cn1c(/C=C/c2ccc(Br)cc2)c([N+](=O)[O-])c(=O)n(C)c1=O,6%
17,CCOc1ccc(N(CC(=O)NCCSCc2ccccc2)S(=O)(=O)c2ccccc2)cc1,10%
18,Cc1ccc2[nH]c(=O)c(C(=O)/C=C\c3ccc(Br)cc3)c(-c3ccccc3)c2c1,28%
19,O=C(COc1ccccc1[N+](=O)[O-])N/N=C/c1cc(I)ccc1O,5%
20,Cc1cc(/C=N/NC(N)=S)c(C)n1-c1ccc(Cl)cc1,23%
21,Cc1cc(NS(=O)(=O)c2ccc(NC(=O)c3cc(Cl)cc(Cl)c3)cc2)no1,0%
22,CCOC(=O)c1c(NC(=O)Cc2ccc(Cl)cc2)sc(C(=O)Nc2ccccc2OC)c1C,0%
23,CC(=O)Nc1ccc(C(=O)NCc2ccco2)cc1,57% (active)

row,Compound,inhibition
1,O=C1C(=Cc2ccc(Oc3ccc(C(F)(F)F)cc3[N+](=O)[O-])c(Cl)c2)C(=O)c2ccccc21,16%
2,O=C1OC(c2ccccc2)=C/C1=C\c1c(Cl)cccc1Cl,50% (active)
3,CCOc1ccc(N2C(=O)/C(=C/c3ccc(-c4ccccc4C(=O)O)o3)C(=O)NC2=S)cc1,15%
4,Cc1ccc(-c2nc3cc(NC(=S)NC(=O)c4cccs4)ccc3o2)cc1,7%
5,CCOC(=O)c1c(NC(=O)c2sc3cc(C)ccc3c2Cl)sc(C(N)=O)c1C,10%
6,Clc1ccc(OCCOCCOc2cccc3cccnc23)c2ccccc12,45%
7,COc1cc(OC)c(OC)cc1CN1CCN(C/C=C/c2ccccc2)CC1,14%
8,Cc1ccc(N2C(=O)/C(=C/c3ccc(O)cc3)C(=O)NC2=S)cc1,6%
9,Cc1cc(C=C2C(=O)NC(=S)NC2=O)c(C)n1-c1cccc(Cl)c1,28%
10,CC(C)(C)c1cc(C(=O)NCC(=O)OCC(=O)c2ccccc2)cc(C(C)(C)C)c1,18%
11,COc1ccc(C2CC(c3ccc(Cl)cc3)=NN2c2nc(-c3ccc(C)cc3)cs2)cc1OC (configuration not stated),3%
12,CC(=O)c1cccc(NC(=S)NC(=O)c2ccc(C)cc2)c1,17%
13,CSCCC(NC(=O)c1ccccc1)C(=O)OCC(=O)Nc1cc(C)on1 (configuration not stated),11%
14,CC(C)C1=CC(=NS(=O)(=O)c2ccc(Cl)cc2)C=C(C(C)C)C1=O,5%
15,COc1ccc(/C=N/NC(=S)Nc2cccc(C)c2)c2ccccc12,5%
16,CCOC(=O)CNC1=C([N+](=O)[O-])C(=O)CC(C)(C)C1,0%
17,O=C1C(Cl)=C(Cl)C(=O)N1c1cc(Cl)ccc1Cl,4%
18,Cc1cccc(C(=O)N2N=C(c3ccc(F)cc3)CC2(O)C(F)(F)F)c1 (configuration not stated),0%
19,Fc1cccc(-c2nnc(SC(c3ccccc3)c3ccccc3)n2-c2ccccc2)c1,13%
20,COC(=O)c1c(C)oc2cc(Br)c(OC(=O)c3cccc([N+](=O)[O-])c3)cc12,0%
21,C=CCOCCN(CCOCC=C)C1=NS(=O)(=O)c2cc([N+](=O)[O-])ccc21,8%
22,Cc1ccc(N2NC(=O)/C(=C/c3ccc(-c4cc([N+](=O)[O-])ccc4C)o3)C2=O)cc1,13%
23,O=C1NC(=S)NC(=O)C1=Cc1cccn1-c1ccc(Cl)cc1,11%
